The entries come from a sample that favours hits as a whole.
DUX4 txn inh: inhibitors of DUX4-driven ZSCAN4 reporter expression, primary screen, 293T cells, Gaussia and Italica luciferase; actives 0.8% (n = 37,000); 293T-iDUX4 ZSCAN4-Gaussia luciferase reporter, 24 h; active compounds read low; AID 1224904, 2016; activity change, negative = inhibition, % (concentration not given with the values);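 active = mean inhibition of at least 10% in the main channel, exceeding the control channel by a set limit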
Large screens that a line does not name were inactive.

O=C(Cc1ccccc1)N1C[C@@H]2[C@H](c3ccccc31)[C@@H](CO)N2Cc1ccccc1	none
O=C(O)[C@H]1[C@H](CO)[C@H]2Cn3c(ccc(C4=CCCC4)c3=O)[C@@H]1N2C(=O)Cc1ccccn1	none
CC=Cc1ccc2n(c1=O)C[C@H]1[C@H](CO)[C@@H](C(=O)OC)[C@@H]2N1CC1CCOCC1 (mixture of isomers)	none
O=C(Cc1ccncc1)N1CCCCN2[C@@H](CO)[C@@H](c3ccc(-c4ccncc4)cc3)[C@@H]2C1	none
COC(=O)[C@@H]1[C@@H](CO)[C@@H]2Cn3c(ccc(-c4cccnc4)c3=O)[C@H]1N2S(=O)(=O)c1ccccc1C	none
O=C(Cc1ccncc1)N1CCCCN2[C@H](CO)[C@H](c3ccc(-c4ccncc4)cc3)[C@@H]2C1	none
COC(=O)[C@@H]1[C@@H](CO)[C@@H]2Cn3c(cccc3=O)[C@H]1N2C(=O)C1CCCC1	none
COC(=O)[C@@H]1[C@@H](CO)[C@@H]2Cn3c(ccc(-c4cncnc4)c3=O)[C@H]1N2S(=O)(=O)c1ccccc1C	DUX4 txn inh -17
O=C(Cc1ccncc1)N1CCCCN2[C@H](CO)[C@@H](c3ccc(C#Cc4ccccc4F)cc3)[C@H]2C1	DUX4 txn inh -28
COC(=O)[C@H]1[C@H](CO)[C@H]2Cn3c(ccc(-c4cccnc4)c3=O)[C@@H]1N2S(=O)(=O)c1ccccc1C	none

Screening results: PubChem, Broad Institute
